NPC1 prom act = activates the NPC1 promoter; AID 485313; 320,000 compounds, 2.4% hits; Huh7 NPC1 promoter luciferase reporter, 24 h; Potency, µM (highest dose often 9.22 µM), for the others: top-dose activation, hits mostly activators; note: % of control where 0% means no effect; nearly all actives have a fitted effect of over 60% in size
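Luminescence from an NPC1 promoter-driven luciferase reporter in stably transfected Huh7 cells was measured after 24 h compound treatment at 37 °C, followed by 10 min ambient incubation with luciferase detection reagent.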
FLuc modulator = counter-screen for miR-21 project: firefly luciferase inhibitors or activators; Potency, µM (top dose mostly 57.5 µM), for the others: at the top dose activity change, negative = inhibition, actives largely listed as inhibitors; purified FLuc, Km substrates, luminescence inhibition; 360,000 compounds, 6.9% hits;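 note: plate controls were vehicle for no effect and reference inhibitor for full effect; nearly all actives have a fitted effect of over 55% in size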
Target sequence (P08659 whole entry, looked up): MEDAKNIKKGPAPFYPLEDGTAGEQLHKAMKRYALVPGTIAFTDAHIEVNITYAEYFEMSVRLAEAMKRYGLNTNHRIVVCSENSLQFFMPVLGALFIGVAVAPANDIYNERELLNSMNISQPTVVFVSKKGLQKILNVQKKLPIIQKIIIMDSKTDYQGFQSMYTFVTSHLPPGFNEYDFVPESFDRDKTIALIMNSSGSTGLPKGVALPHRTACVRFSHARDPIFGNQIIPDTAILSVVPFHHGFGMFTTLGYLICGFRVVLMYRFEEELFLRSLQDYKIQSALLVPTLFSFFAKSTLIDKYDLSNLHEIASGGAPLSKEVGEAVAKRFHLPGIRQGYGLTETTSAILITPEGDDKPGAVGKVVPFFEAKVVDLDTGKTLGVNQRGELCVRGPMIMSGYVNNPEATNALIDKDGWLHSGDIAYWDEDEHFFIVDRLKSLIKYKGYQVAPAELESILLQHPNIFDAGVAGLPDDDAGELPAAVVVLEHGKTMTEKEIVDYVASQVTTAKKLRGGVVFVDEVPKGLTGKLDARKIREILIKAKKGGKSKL
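Purified P. pyralis luciferase, 10 nM final, with Km-level 10 uM D-luciferin and 10 uM ATP in 50 mM Tris acetate pH 7.5, 10 mM Mg acetate, 0.01% Tween-20, 0.05% BSA; 6-point qHTS titration about 60 µM downward; luminescence read.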
ELG1 genotox = induces genotoxicity in HEK293T cells with luciferase-tagged ELG1 | HEK293T ELG1-luciferase reporter, luminescence, 16 h | Potency, µM (top dose mostly 46 µM), without a hit: at the top dose activity change, positive = activation, usual class: activators | 330,000 compounds, 1.3% hits | AID 504466; note: % of control where 0% means no effect; nearly all actives have a fitted effect of over 60% in size
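HEK293T cells expressing luciferase-tagged ELG1 were exposed to compound or DMSO vehicle for 16 hr at 37 °C and 5% CO2. Luciferase activity was then measured with ONE-Glo after 30 min at room temperature.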
SMN2 splice up = SMN2 splice variant enhancement; 210,000 compounds, 2.8% hits; Potency, µM (top dose mostly 46.1 µM), for the others: at the highest dose activity change, positive = activation, hits mostly activators; HEK293 SMN2-luciferase splicing reporter, luminescence, 30-36 h; AID 1458; note: % of control where 0% means no effect; nearly all actives have a fitted effect of over 55% in size
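HEK293 cells carry an SMN2 minigene-luciferase reporter in which exon 7 inclusion puts luciferase in frame. Cells were seeded at 2000 cells/well, attached for 10-12 hours, then exposed to compounds for 30-36 hours at 37C before ONE-Glo luminescence.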
Rab9 promoter act = Rab9 promoter activation; Potency, µM (highest dose often 9.22 µM), for inactives: at the top dose activation, negative = inhibition, actives largely listed as activators; 320,000 compounds, 2.8% hits; Huh7 Rab9 promoter-luciferase reporter, luminescence, 24 h; note: % of control where 0% means no effect; nearly all actives have a fitted effect of over 60% in size
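Stable Rab9-luc Huh7, 1500 cells/well, 2 h settle; cmpd in DMSO, 24 h, 37 °C/5% CO2; luciferase reagent 10 min RT; luminescence.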
* = called active by the depositor; ? = inconclusive; · = no result shown; [ ] = remark or other dose. Shown are actives, neighbours in structure and some others; about 7.5% of the full set was active somewhere. Calls come from the whole dose curve; as a rule, active = well fitted curve in the direction sought with a large enough effect; inconclusive = small, poorly fitted or top-dose-only effect, or another doubt; inactive = no such curve, though single readings can be large; an effect the other way counts as inactive or inconclusive. Potency is the fitted concentration of half-maximal effect.

SMILES	NPC1 prom act	FLuc modulator	ELG1 genotox	SMN2 splice up	Rab9 promoter act
O=C(Nc1ccc(N2CCOCC2)cc1N1CCOCC1)c1ccc(Cl)cc1	-1%	-2%	-11%	·	-1%
Cc1ccc(C)c(NC(=O)c2cc(-c3ccccc3O)n[nH]2)c1	?	?	11%	·	?
O=C(c1ccco1)N1CCC2(CCCN(c3ccncc3)C2)CC1	·	·	·	-29%	·
COC(=O)/C=C1\S/C(=N/N=C/c2ccccc2)NC1=O	2%	6µM*	0%	6%	-3%
O=C1C(=O)N(C2CCN(C(=O)c3ccc(F)cc3)CC2)CCN1Cc1ccc(F)cc1	·	-1%	·	·	·
C=CCNC(=O)N1CCC(c2nc3ccccc3s2)CC1	1%	-2%	-1%	·	-2%
NS(=O)(=O)c1cccc(NC(=O)COC(=O)CNC(=O)c2ccc(-c3ccccc3)cc2)c1	5%	6.7µM*	-1%	·	0%
COc1ccc(Nc2nc3ccccc3nc2NS(=O)(=O)c2ccc(NC(C)=O)cc2)cc1	3%	15µM*	10%	·	-3%
N#Cc1ccc(CN2CCCC3(CCN(C(=O)c4cccc(F)c4)CC3)C2)cc1	·	·	·	-18%	·
O=C(CC1N=C2c3ccccc3N=C(SCc3ccccc3F)N2C1=O)NCc1cccs1 (stereo not drawn)	·	-10%	·	·	·
O=C(Nc1ccc2c(c1)OCCO2)C(=O)c1c[nH]c2ccccc12	?	0.19µM*	?	·	0.1µM*
CCNC(=S)N/N=C/c1cccc(OCc2c(F)cccc2Cl)c1	3%	17µM*	-4%	-53%	-7%
O=C(Nc1nccs1)c1ccc(-c2ccccc2Cl)o1	2.5µM*	2.4µM*	4.1µM*	11µM*	2.5µM*
CC1(c2ccc(Cl)cc2)NC(=O)N(CC(=O)Nc2ccc(N3CCCCC3)cc2)C1=O (stereo not drawn)	-2%	0%	2%	·	-1%
COC(=O)c1sc(NC(=O)COc2ccc(C)cc2)nc1C	-1%	17µM*	6%	6%	11%
CCOc1cccc(/C=N/NC(=O)c2cccnc2)c1O	-21%	19µM*	?	·	-11%
CCNc1ccc(P(=O)(c2ccccc2)c2ccccc2)cc1	-2%	-2%	1%	5%	-3%
CCCCNC(=O)N1CCCN(c2ccc(C#N)cn2)CC1	0%	-1%	-2%	·	-2%
CCCCCCOC(=O)c1ccc(OC(=O)c2cccnc2)cc1	1%	?	18µM*	14%	3%
C[C@H](Br)C(=O)Nc1ccc(C(=O)O)c(O)c1	·	·	·	-9%[9.22 µM]	·
Cc1cccc(N2CCN(C(=O)c3cc4ccc5cccnc5c4[nH]3)CC2)c1C	·	-14%	·	·	·
CC(C)Oc1ccc(CNC(=O)c2ccc3c(c2)N(C)C(=O)C2CCCCN32)cc1 (stereo not drawn)	·	-15%	·	·	·
NC(=O)c1ccc(N=Nc2c(O)c3ccccc3[nH]c2=O)cc1	8%	?	1%	·	8%
O=c1cc(-c2ccccc2F)oc2ccccc12	?	11µM*	?	13µM*	2.2µM*
CCOC(=O)Cc1cc(=O)n2[nH]c(-c3ccc(C)cc3)cc2n1	1%	19µM*	?	-2%	18%
SMILES	NPC1 prom act	FLuc modulator	ELG1 genotox	SMN2 splice up	Rab9 promoter act
CCn1cc(CNC(=O)c2ccc3nc(Cc4ccccc4F)oc3c2)cn1	0%	?	10%	·	-6%
O=C(NNC(=S)Nc1ccccc1)c1cc(-c2cccnc2)nc2ccccc12	-1%	13µM*	-3%	22%	16%
O=C(Nc1nc(-c2ccc(F)c(F)c2)cs1)Nc1ccc(F)cc1F	-3%	1%	?	·	-6%
CC1=NN(C(N)=S)C(=O)C1N=Nc1ccccc1 (stereo not drawn)	-50%	24µM*	?	24%	25%
O=c1[nH]c2cc(Cl)ccc2c(O)c1-c1ccc(Oc2ccccc2)cc1	-5%[46.1 µM]	·	·	-9%	-7%[46.1 µM]
CCCN1Cc2cccc(C(=O)Nc3ccc(CN4CCCC4)cc3)c2C1=O	0%	17µM*	1%	-2%	-17%
CCOc1ccc(NC(=S)N2CCN(CCN3C(=O)c4cccc5cccc(c45)C3=O)CC2)cc1	4%	-1%	-6%	?	-1%
O=C(CN1C(=O)c2ccccc2S1(=O)=O)c1ccccc1	?	0.6µM*	0%	1%	?
CSc1nnnn1-c1ccc(C)c(Cl)c1	1%	-5%	0%	-2%	0%
O=C(CNC(=O)c1ccccc1)OCCCOC(=O)CNC(=O)c1ccccc1	0%	8%	18%	·	-1%
O=C(N/N=C/c1cccc(OC(=O)c2ccccc2Cl)c1)c1cccnc1	24%	24µM*	18%	·	10%
Cn1c(-c2ccccc2)cnc1SCc1nc2ccccc2c(=O)[nH]1	2.8µM*	6µM*	2.1µM*	2.5µM*	1.4µM*
Cc1ccc(CCNC(=O)C2CCC(=O)N(Cc3ccccc3F)C2)o1 (stereo not drawn)	?	?	18µM*	·	?
COc1cc(SC)ccc1C(=O)Nc1ncc(Cl)cc1Cl	4µM*	2.4µM*	?	13µM*	1.6µM*
CCOc1ccccc1CNc1ccc2cc(S(=O)(=O)N3CCC(C)CC3)ccc2n1	·	-6%	·	·	·
Cc1ccc(SCC(=O)O/N=C(\N)c2ccncc2)cc1	4%	-8%	2%	·	1%
CCCc1cc(=O)[nH]c2nnc(SCC(=O)Nc3ccc4c(c3)OCCO4)n12	0%	5%	-2%	·	1%
Cc1[nH]c2ccccc2c1C(=O)COC(=O)C1CCC1	-2%	15µM*	0%	·	1%
CCSc1nnc(NC(=O)CSc2nncc(=O)n2N)s1	4%	-11%	-4%	0%	13%
CCOC(=O)c1ccc(S(=O)(=O)N2CCN(C(=O)c3nn(C)c(=O)c4ccccc34)CC2)cc1	0%	0%	-4%	-2%	-5%
Cc1csc2nc(-c3cccc(NC(=O)c4c(F)cccc4F)c3)cn12	·	21µM*	·	·	·
Cc1ccc(-c2cn3cccc(C)c3n2)cc1NS(=O)(=O)c1ccccc1	·	17µM*	·	23%	·
COc1ccccc1-c1noc(-c2cc(OC)c(OC)c(OC)c2)n1	0%	-20%	0%	17%	-6%
COc1ccccc1CN1CC2(CCN(C(=O)c3cnccn3)CC2)C1	·	·	·	2%	·
C[C@H](CO)N1C[C@H](C)[C@@H](CN(C)S(=O)(=O)c2cccs2)Oc2c(NC(=O)CCC(F)(F)F)cccc2C1=O	·	·	-1%	·	·
Clc1c(CSc2nc3ccccc3o2)nc2ccccn12	1.6µM*	1.9µM*	2.6µM*	14µM*	2µM*
O=[N+]([O-])c1ccc(O)c(/C=N\N=C2c3ccccc3-c3ccccc32)c1	-2%	-6%	-8%	-73%	-19%
Cc1cc(C(=O)O/N=C(\N)c2ccncc2)ccc1[N+](=O)[O-]	?	17µM*	?	·	3.2µM*

Screens (PubChem BioAssay)
